Compounds with a hit are over-represented: about 4.1% of the library has one in this group of screens.
hgDAF-12 ag: activates the H. glycines DAF-12 receptor ligand-binding domain | HEK293 GAL4-hgDAF12 UAS-luciferase reporter, agonist luminescence; normalized to butyrate control | activation, % at 6.8 µM | 1.8% of 370,000 active;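 active means activation above a cutoff set at the mean of all screened compounds plus 3 SD, cut at about 10% in these data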;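 further: 0% = DMSO wells and 100% = sodium butyrate wells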
ssDAF-12 act: activates DAF-12 receptor from parasite S. stercoralis; HEK293 ssDAF-12/GRIP1 lit1-tk-luc reporter, luminescence; % of 3 µM dafachronic acid response; activation, % at 6.8 µM; 1% of 370,000 active;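 active means activation above the mean over all tested compounds plus 3 SD, cut at about 0.9% in these data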;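 further: 0% = DMSO-only wells and 100% = 3 µM delta7-dafachronic acid wells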
DAX1 inh-1: NR0B1 (DAX1) inhibition. HEK293 Gal4-DAX1 luciferase reporter, luminescence. inhibition, % at 6.75 µM. 0.99% of 340,000 active. AID 504766;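 active means inhibition above the mean over all tested compounds plus 3 SD, cut at about 4.2% in these data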;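 further: 0% = DAX1-transfected cells with DMSO and 100% = empty-vector control cells with DMSO; inhibition shows as a rise in luminescence from relieved DAX1 repression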
Target sequence (P51843 207-470 limits assumed): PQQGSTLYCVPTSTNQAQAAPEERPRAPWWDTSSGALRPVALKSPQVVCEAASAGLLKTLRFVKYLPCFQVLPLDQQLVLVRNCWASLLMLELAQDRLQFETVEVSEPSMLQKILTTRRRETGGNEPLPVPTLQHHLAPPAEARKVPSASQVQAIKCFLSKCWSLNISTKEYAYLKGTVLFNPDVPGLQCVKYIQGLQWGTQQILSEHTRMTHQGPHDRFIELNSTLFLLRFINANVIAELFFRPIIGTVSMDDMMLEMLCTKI
DAX1 inh-2: blocks DAX1 repression of SF-1 activated StAR promoter; HEK293T StAR-luciferase reporter, SF-1/DAX-1 repression relief; 1.1% of 370,000 active; inhibition, % at 6.8 µM;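 active means inhibition above the mean over all tested compounds plus 3 SD, cut at about 3.6% in these data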;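 further: 0% = DAX-1 cells with DMSO and 100% = cells lacking DAX-1 with DMSO; higher inhibition means more luminescence from relief of DAX-1 repression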
hcDAF-12 act: activators of H. contortus DAF-12 nuclear receptor | 1.4% of 370,000 active | HEK293 hcDAF-12 lit1-tk-luc reporter, luminescence; 0% DMSO, 100% Δ7-dafachronic acid | activation, % at 6.8 µM;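 active means activation above the mean of all tested compounds plus 3 SD, cut at about 5.5% in these data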;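 further: 100% = response to 3 µM Δ7-dafachronic acid high control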
Numbers without * were called inactive; nt = not tested or not shown.

SMILES	hgDAF-12 ag	ssDAF-12 act	DAX1 inh-1	DAX1 inh-2	hcDAF-12 act
CSC(=S)NN=C(C)c1cccc(C)n1	2	1	-1	0	6.0*
COc1ccccc1NC(=S)OCCN1CCCC12CCC(c1ccccc1)CC2 (configuration not stated)	-7	-1	nt	nt	-3
Cc1ccc(C(=O)NC(=S)Nc2ccccc2C(F)(F)F)cc1	-1	-1	0	0	-1
O=C(/C=C/Nc1ccc(F)c(Cl)c1)c1ccccc1	6	0	2	2	6.3*
COCCc1nc2ccc(C(=O)N3CCCCC3COC)cc2o1 (configuration not stated)	1	0	1	1	-3
C=CCc1cccc(C=NNC(=O)c2ccco2)c1O	0	-1	nt	-4	-2
C/C(CC(=O)Nc1ccc(C)c(Cl)c1)=N\NC(=O)c1ccco1	12*	1.0*	3	2	3
O=C(CCCCCNC(=O)N1CCn2c1nc1ccccc12)N[C@@H](Cc1ccccc1)C(=O)O	2	0	4.5*	1	0
N#Cc1ccc(/C=C\c2nccc3c2[nH]c2ccccc23)cc1	3	0	-2	-2	4
COc1ccc(C(=O)O[C@@H]2CCC[C@@]3(C(=O)N(Cc4ccccc4)c4ccccc43)[C@H]2NC(=O)CCc2ccccc2)cc1OC	-2	-1	nt	0	-4
S=C(Nc1ccc2c(c1)OCO2)N1CCN(Cc2ccco2)CC1	11*	0	1	3	2
O=c1[nH]c2cc(Br)c(Br)nc2[nH]1	-1	-1	nt	1	-1
O=C(N/N=C/c1cc2c(cc1Br)OCO2)c1c[nH]c2ccccc12	10*	0	5.4*	1	4
O=C(Nc1ccccc1)OC1CC2CC1C1CCCC21 (configuration not stated)	12*	0	1	3	0
CC(C)(C)N(NC(=O)NCCCl)C(=O)c1ccccc1Cl	-5	0	nt	-1	2
O=C(NC(Cc1c[nH]c2ccccc12)C(=O)N/N=C/c1cccc2ccccc12)c1cccs1 (configuration not stated)	0	-1	0	-1	-2
O=C(CN1C(=O)CCSc2ccccc21)Nc1ccc(Cl)c(Cl)c1	-2	-1	nt	1	-3
O=C(Nc1ccccc1F)c1ccc(OCc2ccccc2)cc1	11*	0	1	2	6
Nc1ccc(S(N)(=O)=O)cc1	-1	-2	2	-1	-2
CC(C)NC(=O)CSc1nc(-c2ccccc2)cs1	11*	-1	4.7*	3	1
COc1ccc(OC)c(S(=O)(=O)N2CCCC(C(=O)Nc3c(C)n(C)n(-c4ccccc4)c3=O)C2)c1 (configuration not stated)	-3	-1	nt	0	0
COc1ccnc(CS(=O)c2nc3cc(C(O)(F)F)ccc3[nH]2)c1OC (configuration not stated)	3	0	0	0	6.1*
Cc1ccc2oc(-c3cccc(NC(=O)/C=C/c4cccc([N+](=O)[O-])c4)c3C)nc2c1	9	0	0	1	6.2*
O=C(CSc1ncnc2c1cnn2-c1ccccc1)NC1CCCC1	2	0	1	1	5.7*
OCCNc1nc(-c2ccccc2)nc2ccccc12	5	1.1*	0	0	1
SMILES	hgDAF-12 ag	ssDAF-12 act	DAX1 inh-1	DAX1 inh-2	hcDAF-12 act
O=C(Nc1nc2ccc([N+](=O)[O-])cc2s1)c1ccco1	8	0	nt	4.2*	2
CC(=O)Nc1ccc(N=Cc2c(O)c3ccccc3oc2=O)cc1	-1	-1	0	0	0
Cc1ccccc1NC(=O)C(C)OC(=O)CCC(=O)c1ccccc1 (configuration not stated)	-1	-1	0	2	-1
COc1ccc2cc(C(=O)NCc3ccco3)c(=O)oc2c1	10*	0	2	2	2
COCC1CCN(C(=O)c2cc(COc3ccc4c(c3)CCCC4)on2)C1 (configuration not stated)	-1	-1	-1	-1	-2
COc1ccc2cc(C(=O)NCc3ccco3)c(=Nc3ccc(C(=O)O)cc3)oc2c1	11*	0	-1	1	5
Cc1ccc(NCc2ccccc2F)cc1	4	0	0	0	6.2*
CCc1ccc2oc(-c3ccc(OC)cc3)cc(=Nc3cccc(C(=O)O)c3)c2c1	13*	0	-1	3	6.5*
CC(=O)Nc1ccc(/C=C/c2nc3ccccc3o2)cc1	13*	0	4.5*	2	4
Cc1nc2nc(-c3ccccc3)nn2c(C)c1C	11*	0	3	1	4
C=C(C)Cn1c(SCC(=O)N/N=C(\C)c2ccc([N+](=O)[O-])cc2)nnc1-c1ccc(Br)cc1	-1	-1	nt	1	1
CCOC(=O)CCCCCC(=O)Nc1ccc2c(c1)C(=O)N([C@H](C)CO)C[C@@H](C)[C@@H](CN(C)C(=O)CCC(F)(F)F)OCCCC[C@H](C)O2	2	0	-1	1	2
COc1cccc(-c2cnc(C(O)c3ccc(Cl)c(Cl)c3)[nH]2)c1 (configuration not stated)	2	-1	nt	0	-2
Cc1ccc(NC(=O)CCNS(=O)(=O)c2ccc3c(c2)oc(=O)n3C)cc1	2	-1	0	1	0
CC(=O)NC1(c2ccccc2)CCN(c2cc(C)nc(-c3ccccc3)n2)CC1	-4	7.3*	-4	-1	-3
O=C(Nc1ccc(N2CCOCC2)c(Cl)c1)c1ccco1	12*	0	1	3.7*	5
O=C(C=Cc1cccc(O)c1)c1ccccc1O	12*	-1	0	0	3
CCOC(=O)c1c(C)nn(-c2ccc(NC(=O)/C=C/C(=O)O)cc2)c1C	-14	-4	-5	-2	-8
Cc1cc(C(=O)Nc2sc3c(c2C#N)CCCC3)no1	12*	0	3	3	5
C[C@H]1[C@@H](OC(=O)NCCc2ccccc2)CC[C@@]23CCCN2C(=O)CCC[C@@H]13	-1	-1	nt	nt	-1
Cc1ccc(NC(=O)c2cnn(-c3ccccc3)c2C)cc1	11*	1.1*	2	2	4
O=C(CSc1nc2ccccc2c(=O)[nH]1)Nc1ccc(C(=O)O)cc1	1	-1	1	1	-1
CC1CCN(CCCNC(=O)c2cc3c(=O)n(C)c4ccccc4c3n2C)CC1	2	-1	6.0*	4.7*	3
CCCCC(=O)Nc1ccc(C(=O)NCC2COc3ccccc3O2)cc1 (configuration not stated)	3	-1	nt	0	-1
COC(=O)c1ccccc1NC(=O)Nc1cc(C(C)(C)C)on1	5	0	1	3	0
CN(C)c1ccc(C(=O)OCC(=O)N2CCCC2)cc1	3	0.9*	1	0	0

Screening data deposited in PubChem by The Scripps Research Institute Molecular Screening Center.
